Results: PubChem BioAssay (NCI)
Where “and” joins values, the source holds several entries; their conditions need not be identical. Equal entries are not always repeated. This is part of a sample that, as a whole, favours compounds with a hit. Of some 83,000 tested, about 20% had one in any assay.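 For each line, cells grew in 96-well plates with the test compound present at a single concentration for 48 hours.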 Calls of active or inactive are those of the source. The calls were made as follows: active = growth percent below 10; inactive = the rest.

Legend:
Experiment in all cases: NCI-60 one-dose screen, 48 h (100 = growth as untreated, 0 = no growth, -100 = all killed)
Settings in all cases: 10 µM unless noted
NCI-H23 lung = test system: NCI-H23 lung
NCI-H226 lung = test system: NCI-H226 lung
NCI-H322M lung = test system: NCI-H322M lung
HOP-62 NSCLC = test system: HOP-62 NSCLC
NCI-H460 lung = test system: NCI-H460 lung
HOP-92 NSCLC = test system: HOP-92 NSCLC
NCI-H522 lung = test system: NCI-H522 lung
A549/ATCC NSCLC = test system: A549/ATCC NSCLC
786-0 renal = test system: 786-0 renal
COLO 205 colon = test system: COLO 205 colon
DU-145 prostate = test system: DU-145 prostate
K-562 leukemia = test system: K-562 leukemia
MALME-3M melanoma = test system: MALME-3M melanoma
MDA-MB-231 breast = test system: MDA-MB-231 breast
RXF 393 renal = test system: RXF 393 renal
SF-268 CNS = test system: SF-268 CNS
SF-295 CNS = test system: SF-295 CNS
SF-539 CNS = test system: SF-539 CNS
UACC-257 melanoma = test system: UACC-257 melanoma
M14 melanoma = test system: M14 melanoma

Row | SMILES | growth (NCI-H23 lung) | growth (NCI-H226 lung) | growth (NCI-H322M lung) | growth (HOP-62 NSCLC) | growth (NCI-H460 lung) | growth (HOP-92 NSCLC) | growth (NCI-H522 lung) | growth (A549/ATCC NSCLC) | growth (786-0 renal) | growth (COLO 205 colon) | growth (DU-145 prostate) | growth (K-562 leukemia) | growth (MALME-3M melanoma) | growth (MDA-MB-231 breast) | growth (RXF 393 renal) | growth (SF-268 CNS) | growth (SF-295 CNS) | growth (SF-539 CNS) | growth (UACC-257 melanoma) | growth (M14 melanoma)
1 | COc1cc(-c2nccc3cc4c(cc23)OCO4)cc(OC)c1OC | 56.9% (inactive) and 46.7% (inactive) | 62.9% (inactive) and 49.7% (inactive) | 66.1% (inactive) and 71.6% (inactive) | 38.1% (inactive) and 39.4% (inactive) | 18.1% (inactive) and 14.8% (inactive) | 58.3% (inactive) | -0.618% (active) | 46.6% (inactive) and 38.9% (inactive) | 38.6% (inactive) and 66.7% (inactive) | 11.2% (inactive) and -13.8% (active) | 51.9% (inactive) and 30.2% (inactive) | 13.4% (inactive) and 21% (inactive) | 62.2% (inactive) and 44.7% (inactive) | 40.3% (inactive) and 48.9% (inactive) | 6.69% (active) and 22.1% (inactive) | 43.8% (inactive) and 40.6% (inactive) | 19.2% (inactive) and 15.7% (inactive) | 19.9% (inactive) and 18.8% (inactive) | 52.8% (inactive) and 39.3% (inactive) | 14% (inactive) and 23.1% (inactive)
2 | COc1ccc(S(=O)(=O)N2CCOCC2)cc1NC(=O)c1[nH]c(C)c2c1CCCCC2=O | 104% (inactive) and 59% (inactive) | 104% (inactive) and 62% (inactive) | 105% (inactive) and 64.6% (inactive) | 109% (inactive) and 33.8% (inactive) | 103% (inactive) and 75.9% (inactive) | 111% (inactive) and 27% (inactive) | 100% (inactive) and 40.9% (inactive) | 97.2% (inactive) and 61.7% (inactive) | 107% (inactive) and 93.4% (inactive) | 113% (inactive) and 34.8% (inactive) | 107% (inactive) and 81.5% (inactive) | 105% (inactive) and 46.1% (inactive) | 103% (inactive) and 53.9% (inactive) | 110% (inactive) and 44.6% (inactive) | 109% (inactive) and 37.7% (inactive) | 98.5% (inactive) and 72.1% (inactive) | 100% (inactive) and 60.7% (inactive) | 95.4% (inactive) and 43.6% (inactive) | 101% (inactive) and 58.7% (inactive) | 109% (inactive) and 102% (inactive)
3 | CC(=O)Nc1ccc(O)cc1 | 99.3% (inactive) and 112% (inactive) and 102% (inactive) | 92.9% (inactive) and 106% (inactive) and 112% (inactive) | 108% (inactive) and 111% (inactive) and 102% (inactive) | 111% (inactive) and 106% (inactive) and 104% (inactive) | 109% (inactive) and 105% (inactive) and 108% (inactive) | 80.3% (inactive) and 120% (inactive) | 94.3% (inactive) and 47% (inactive) | 96.9% (inactive) and 122% (inactive) and 108% (inactive) | 99.5% (inactive) and 106% (inactive) and 103% (inactive) | 105% (inactive) and 116% (inactive) and 101% (inactive) | 103% (inactive) and 113% (inactive) and 118% (inactive) | 107% (inactive) and 83.2% (inactive) and 106% (inactive) | 100% (inactive) and 1.98% (active) and 142% (inactive) | 101% (inactive) and 119% (inactive) and 92.4% (inactive) | 108% (inactive) and 129% (inactive) | 100% (inactive) and 106% (inactive) and 105% (inactive) | 89.9% (inactive) and 94.1% (inactive) and 107% (inactive) | 104% (inactive) and 95.4% (inactive) and 103% (inactive) | 98.3% (inactive) and 155% (inactive) and 107% (inactive) | 97.2% (inactive) and 123% (inactive) and 109% (inactive)
4 | CCN1CCN(CCNc2nccc(-c3c(-c4cccc(O)c4)nc4sccn34)n2)S1(=O)=O | 87.1% (inactive) and 88.3% (inactive) | 98.9% (inactive) and 99.1% (inactive) | 66% (inactive) and 68.3% (inactive) | 120% (inactive) and 92.2% (inactive) | 52.7% (inactive) and 47.9% (inactive) | 32.2% (inactive) | 67% (inactive) and 63.1% (inactive) | 86% (inactive) and 70.1% (inactive) | 94.2% (inactive) and 64.3% (inactive) | 24.5% (inactive) and 28.1% (inactive) | 67.1% (inactive) and 55.1% (inactive) | 69.6% (inactive) and 62.7% (inactive) | -11.1% (active) and -23.5% (active) | 64.7% (inactive) and 68.3% (inactive) | 42.8% (inactive) and 61.8% (inactive) | 86.2% (inactive) | 93.3% (inactive) and 98.9% (inactive) | 89.7% (inactive) and 87.3% (inactive) | 1.33% (active) and -7.98% (active) | 5.92% (active) and 8.15% (active)
5 | CC(=O)Oc1cc(C(=O)O)cc(OC(C)=O)c1OC(C)=O | 103% (inactive) and 97.3% (inactive) | 96.4% (inactive) and 89.6% (inactive) | 116% (inactive) and 102% (inactive) | 88.8% (inactive) and 99% (inactive) | 113% (inactive) and 108% (inactive) | 99.1% (inactive) and 107% (inactive) | 100% (inactive) and 93.4% (inactive) | 103% (inactive) and 90.1% (inactive) | 111% (inactive) and 102% (inactive) | 125% (inactive) and 122% (inactive) | 118% (inactive) and 113% (inactive) | 108% (inactive) | 115% (inactive) and 96.5% (inactive) | 94% (inactive) and 97.3% (inactive) | 99.5% (inactive) and 122% (inactive) | 107% (inactive) and 102% (inactive) | 107% (inactive) and 102% (inactive) | 121% (inactive) and 104% (inactive) | 95.3% (inactive) and 90.7% (inactive) | 105% (inactive) and 99% (inactive)
6 | Oc1c(Cl)cc(Cl)cc1Sc1cc(Cl)cc(Cl)c1O | 11.4% (inactive) and 6.4% (active) and 76% (inactive) | 94.5% (inactive) and 48.1% (inactive) and 88.3% (inactive) | 25.6% (inactive) and 33.1% (inactive) and 87.1% (inactive) | 85.8% (inactive) and 61.6% (inactive) | 7.66% (active) and 11.8% (inactive) and 62.3% (inactive) | -12.5% (active) and -28.3% (active) and 32.7% (inactive) | 2.94% (active) and -18.8% (active) and 48.9% (inactive) | 62.5% (inactive) and 8.2% (active) and 88.4% (inactive) | 47.7% (inactive) and 104% (inactive) | 118% (inactive) and 87.9% (inactive) and 110% (inactive) | 75.6% (inactive) and 29.3% (inactive) and 94.6% (inactive) | 18% (inactive) and 8.54% (active) and 41% (inactive) | 10.7% (inactive) and 11.3% (inactive) and 82.2% (inactive) | 84.2% (inactive) and -21.8% (active) and 79.6% (inactive) | 91.3% (inactive) and 16.1% (inactive) and 87.9% (inactive) | 33.2% (inactive) and 21.9% (inactive) and 72.1% (inactive) | 18.6% (inactive) and 15.7% (inactive) and 75.4% (inactive) | 25.8% (inactive) and 93.6% (inactive) | 56% (inactive) and -16.2% (active) and 77.3% (inactive) | 69.1% (inactive) and 35% (inactive) and 105% (inactive)
7 | O=C1NC(=O)C2(CCc3ccccc32)N1 (stereo not given) | 108% (inactive) and 89.4% (inactive) | 101% (inactive) and 92.9% (inactive) | 98.8% (inactive) and 106% (inactive) | 105% (inactive) and 88.3% (inactive) | 98.3% (inactive) and 116% (inactive) | 174% (inactive) | 98.6% (inactive) and 80.6% (inactive) | 97.4% (inactive) and 91.4% (inactive) | 115% (inactive) and 94.7% (inactive) | 97.4% (inactive) and 108% (inactive) | 123% (inactive) and 102% (inactive) | 116% (inactive) and 83.6% (inactive) | 97% (inactive) and 96.7% (inactive) | 106% (inactive) and 97.2% (inactive) | 95.3% (inactive) | 99% (inactive) and 107% (inactive) | 96.5% (inactive) and 96% (inactive) | 90% (inactive) and 105% (inactive) | 107% (inactive) and 86.1% (inactive) | 107% (inactive) and 96.5% (inactive)
